KCNQ2 inh: inhibitors of rat KCNQ2 potassium channel; AID 2156; O88943; B-score at 10 µM; CHO-K1 KCNQ2, FluxOR thallium flux, 20 min; stronger effect = lower value; actives 1.1% (n = 310,000);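 active = fluorescence ratio B-score at most minus 3 library SDs, with starting brightness B-score within 2 library SDs, cut at about -5.5 in these data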
KCNQ2 pot: potentiators of rat KCNQ2 potassium channel; B-score at 10 µM; CHO-K1 KCNQ2, FluxOR thallium flux fluorescence; stronger effect = higher value; actives 0.54% (n = 310,000);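 active = fluorescence ratio B-score at least 3 SD of library B-scores, with initial fluorescence B-score within 3 of them, cut at about 5.3 in these data; same plate scores as AID 2156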;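 note: B-score of peak minus minimum over baseline fluorescence ratio after K+ and Tl+ stimulus; positive B-score means potentiation of KCNQ2 with more thallium influx and brighter signal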
KCNQ2 block conf: confirmation of rat KCNQ2 potassium channel inhibitors | AID 493025 | shares compounds with KCNQ2 inh | activity change, negative = inhibition, % at 10 µM | KCNQ2-expressing cells, thallium flux, inhibition; stronger effect = lower value | actives 57% (n = 1,000);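 note: 0% = vehicle wells and values are ratio percent relative to vehicle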
KCNQ1 spec: human KCNQ1 activity in KCNQ2 inhibitor specificity screen. KCNQ1-expressing cells, FluxOR thallium flux fluorescence; stronger effect = lower value. activity change, negative = inhibition, % at 10 µM. shares compounds with KCNQ2 inh. actives 15% (n = 1,000);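 active = activity change at least 3 SD of negative controls below their mean in both duplicate wells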;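 note: CHO cells stably transfected with KCNQ1 and depolarized by potassium stimulus; peak minus minimum fluorescence over baseline after thallium addition; 0% = vehicle negative control and -100% = blank without thallium stimulus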
CHO Tl ctr: counter-screen for KCNQ2 inhibitors: effect in parental CHO cells; shares compounds with KCNQ2 inh; thallium flux counter-screen; stronger effect = lower value; activity change, % at 10 µM; actives 14% (n = 1,000);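 note: 0% = vehicle negative controls with stimulus buffer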
KCNQ2 inh confirm: confirmation of rat KCNQ2 potassium channel inhibitors. shares compounds with KCNQ2 inh. KCNQ2-expressing cells, automated patch clamp current. calls only at 10 µM. actives 49% (n = 550). AID 588531
* = called active by the depositor. Most compounds without a hit are left out; they make up all but 1.6% or so of the library. Unless noted, the rule behind the calls is not given here.

Results for CCN(C(=O)c1ccc(S(=O)(=O)N2CCCCC2)cc1)C1CCS(=O)(=O)C1 (stereo not given) ?
KCNQ2 inh: inactive; KCNQ2 pot: 0.77

What do the screens show for `COc1cccc(CNC(=O)CN2C(=O)CSc3ccc(S(=O)(=O)N4CCCC4)cc32)c1`?
KCNQ2 inh: inactive

Results for NS(=O)(=O)c1ccc(CCNCc2cc(Cl)ccc2OCc2ccccc2)cc1 ?
KCNQ2 inh: inactive; KCNQ2 pot: 1.72

How did Cc1cccc(-c2cc(C(=O)Nc3cccnc3)c3ccccc3n2)c1 do in these assays?
KCNQ2 inh: -8.01*; KCNQ2 pot: -8.01; KCNQ2 block conf: -47.0%*; KCNQ1 spec: -48.5%*; CHO Tl ctr: -46.5%*; KCNQ2 inh confirm: active

What do the screens show for `CCN1CCN(S(=O)(=O)c2ccc(Cl)c(C(=O)N(C)Cc3cccc(Cl)c3Cl)c2)CC1`?
KCNQ2 inh: -6.89*; KCNQ2 pot: -6.89; KCNQ2 block conf: inactive; KCNQ1 spec: inactive; CHO Tl ctr: inactive

How did O=C(NC1CCCCC1)C(c1ccccn1)N(C(=O)c1csnn1)C1CCCCC1 (stereo not given) do in these assays?
KCNQ2 inh: inactive

What do the screens show for `COc1ccc(OC)c(NC(=O)CSc2nc(N3CCOCC3)nc(N3CCOCC3)n2)c1`?
KCNQ2 inh: inactive; KCNQ2 pot: 0.48

How did Cc1cc(C)c(C(=O)COC(=O)C2CCN(c3ccc(C(F)(F)F)cn3)CC2)cc1C do in these assays?
KCNQ2 inh: -10.1*; KCNQ2 pot: -10.1; KCNQ2 block conf: inactive; KCNQ1 spec: inactive; CHO Tl ctr: inactive

High-throughput results: PubChem, Johns Hopkins Ion Channel Center
